# High-throughput results from PubChem BioAssay.
# The list is not random: actives were taken first. Their share in the collection is about 11%.
# PNC inhibitor – High Content Assay for Compounds that inhibit the Assembly of the Perinucleolar Compartment; PC3M PTB-GFP, PNC prevalence imaging, 16 h; stronger effect = lower value; activity change (PNC), negative = inhibition, % at 10 µM; actives 3.1% (n = 140,000);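 active = readout at or below -70, meaning at least 70% loss of cells showing the perinucleolar compartment, a nuclear body marking cancer cells; inconclusive = readout between -30 and a set limit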;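 note: plate controls were DMSO wells for no effect and camptothecin positive control wells for full effect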
#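 Compounds are pinned in duplicate onto adhered PC3M cells stably expressing GFP-tagged PTB and incubated 16 h at 37 C. Cells are then fixed, nuclei stained with Hoechst, and PNC-positive cells counted.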
# ALDH1A1 block – qHTS Assay for Inhibitors of Aldehyde Dehydrogenase 1 (ALDH1A1); Potency, µM (series often up to 75.3 µM), for inactives: at the highest dose activity, negative = inhibition, most hits filed as inhibitors; actives 7.3% (n = 220,000); Purified ALDH1A1, NADH fluorescence, propionaldehyde substrate; AID 1030, 2008;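 note: potency is the fitted concentration of half-maximal effect; plate controls were no enzyme wells and a reference inhibitor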
# HPGD block – qHTS Assay for Inhibitors of HPGD (15-Hydroxyprostaglandin Dehydrogenase) | 15-hydroxyprostaglandin dehydrogenase [NAD(+)] (Homo sapiens), P15428 | purified HPGD, NADH fluorescence kinetic, PGE2 substrate | Potency, µM, for inactives: at the top dose activity change, negative = inhibition, hits mostly inhibitors | actives 4.3% (n = 150,000) | AID 894, 2007; note: potency is the fitted concentration of half-maximal effect
# Target sequence (P15428 whole entry, looked up): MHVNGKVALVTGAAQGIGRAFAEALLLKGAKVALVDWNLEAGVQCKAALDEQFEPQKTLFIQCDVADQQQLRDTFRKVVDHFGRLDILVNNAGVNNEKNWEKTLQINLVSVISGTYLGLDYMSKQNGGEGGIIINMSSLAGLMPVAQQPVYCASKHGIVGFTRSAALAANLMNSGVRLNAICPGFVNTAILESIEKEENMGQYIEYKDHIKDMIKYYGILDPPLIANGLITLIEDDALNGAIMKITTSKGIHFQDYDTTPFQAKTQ
#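 20 nM HPGD preincubated 15 min at room temperature with compound in 50 mM Tris-HCl pH 8, 0.01% Tween 20. Started with 1 mM NAD+ and 30 uM prostaglandin E2; NADH fluorescence (360/450 nm) read 5 times over 30-s intervals, last minus first.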
# The depositor's hits bear a star; ? = inconclusive; . = no result given; [ ] = dose if it differs, or a comment. Unless noted, calls come from the whole dose curve; as a rule, active = well fitted inhibition curve with a large enough effect (not every such curve was filed as active); inconclusive = small, poorly fitted or top-dose-only effect, or another doubt; inactive = no such curve, though single readings can be large or run the other way. Unless noted, % is set by controls: 0 for no effect and ±100 for the full control effect.
SMILES,PNC inhibitor,ALDH1A1 block,HPGD block
COc1ccc(NC(=O)Cc2ccc(-c3ccccc3)cc2)cn1,.,-6%,.
CCOC(=O)c1c(N)nn(C(=O)C(C)(C)C)c1-c1ccccc1,10,23%,?
COc1ccc(OC)c(NC(=O)CSc2nnc(Cn3nnc4ccccc43)n2C)c1,?,2%,-6%
O=C1C2C(C(=O)N1Cc1ccco1)C1C=CC2C12CC2 (centres undefined),?,13µM*,-7%
C#CCOC(=O)C(NC(=O)c1ccccc1)=C1CCCCC1,-18,-1%,-1%
Cc1csc(/C(C#N)=N/O)n1,-25,-16%,-29%
CC(C)Oc1ccc2c(=O)cc(-c3ccccc3)oc2c1,.,-10%,-20%
CN(C)c1ccc(C(=O)C(O)c2ccc(C(C)(C)C)cc2)cc1 (centres undefined),7,?,-15%
CCN(CC)S(=O)(=O)c1ccc(Cl)c(C(=O)Oc2cccnc2)c1,7,14µM*,-26%
O=C1/C(=C/c2ccccc2)CCC1C1CCCC1 (centres undefined),20,-8%,?
Cc1nc(-c2ccc(C#N)cc2)cs1,.,7%,.
Cc1ccccc1CNC(=O)c1ccc(Cl)c([N+](=O)[O-])c1,42,?,-30%
CC(C)NCc1nnc(-c2ccccc2Cl)o1,.,-8%,.
CC(=O)c1ccc(N2CCCCCC2)c(F)c1,36,1%,-12%
O=C(O)CCCC(=O)Nc1ccc(Br)cc1C(=O)O,26,4%,-13%
COc1ccc(COc2ccc(C3C(S(=O)(=O)c4ccccc4)CON3C)cc2OC)cc1 (centres undefined),.,8.9µM*,.
O=C(O)c1nc(-c2ccccc2)n(-c2cccc(C(F)(F)F)c2)n1,.,5%,.
Cc1ccccc1OCCN1C(=O)NC2(CCc3ccccc32)C1=O (centres undefined),?,3%,-21%
CS(=O)(=O)N1CCC2(CCN(Cc3ccc(C#N)cc3)CC2)CC1,.,1%,-3%
O=[N+]([O-])c1cccc(NC2=NCCC2)c1,.,12%,.
O=C(Nc1nc(-c2cccs2)c(-c2cccs2)s1)C1CCCC1,-3,?,?
Cc1ccc(-n2c(Cc3noc4ccccc34)n[nH]c2=S)cc1,.,14µM*,.
CCn1c(O)c(N=NC(=O)CNC(=O)c2ccco2)c2ccccc21,19,-5%,-3%
O=C(CSc1nnc(NC(=O)c2ccc3c(c2)OCO3)s1)NCc1ccco1,.,5%,.
CCOC(=O)c1ccc(NC(=O)COc2ccc(S(=O)(=O)NC(C)(C)C)cc2)cc1,?,7%,-8%
SMILES,PNC inhibitor,ALDH1A1 block,HPGD block
CN(C(=O)/C=C/c1ccccc1)C1CCS(=O)(=O)C1 (centres undefined),45,-11%,-5%
Cc1cnc([N+](=O)[O-])n1CCOC(=O)NC(=O)c1ccc(F)cc1,.,-4%,.
CC1(C)CC(=O)C=C(Nc2ccc(F)cc2F)C1,14,?,-20%
c1ccc(CCc2nc3ccccc3[nH]2)cc1,.,4%,.
Cc1ccc(N2C(=O)CC(n3nc(C)cc3C)C2=O)cc1 (centres undefined),?,5%,-1%
CCCCNS(=O)(=O)c1ccc(OC)c(Cl)c1Cl,30,?,-17%
O=C(CSc1nnnn1-c1ccccc1)CC(=O)Nc1ccc(Cl)cc1,35,2.2µM*,-31%
CN(CCOc1ccccc1)CC(=O)Nc1ccc([N+](=O)[O-])cc1Cl,.,8%,.
CN(C)CC(C)(C)NS(=O)(=O)c1ccc(Cl)cc1,22,3%,-18%
CC1(C)CC(=O)C(Sc2ccccc2[N+](=O)[O-])=C(O)C1,-83*,7.1µM*,?
C[C@H]1COC(=O)[C@H]2CCCN2C(=O)[C@@H](C)COC(=O)[C@H]2CCCN2C1=O,.,-8%[13.5 µM],.
COc1cccc(S(=O)(=O)Nc2cccc(C(=O)N3CCCCCC3)c2)c1,-2,14µM*,-14%
COc1ccc(CCNC(=O)CC2SC(=NCCC(C)C)NC2=O)cc1OC (centres undefined),?,?,-2%
CN1C(=O)c2cccc3c(S(=O)(=O)NCc4ccco4)ccc1c23,-3,14µM*,-16%
COc1ccc(CCNC(=O)C2CCN(C(=O)c3cccs3)CC2)cc1,.,0.4µM*,.
COc1ccc(N(C)C(=O)CCS(=O)(=O)c2cccc3nonc23)cc1,30,?,-12%
Cc1[nH]c2ccccc2c1C(=O)C(=O)N1CCN(C(=O)c2ccco2)CC1,.,6.3µM*,.
O=C(Nc1ccc2ccccc2c1)[C@@H]1C[C@H]1[C@@H](NP(=O)(c1ccccc1)c1ccccc1)c1ccccc1,-119*,?,?
CC1C/C(=N\NC(=O)c2ccc(NS(=O)(=O)c3ccc(Br)cc3)cc2)CC(C)(C)C1 (centres undefined),?,3.5µM*,-6%
O=C(CSc1nnc(-c2c[nH]c3ccccc23)o1)N1CCCCC1,-30,?,28µM*
O=C(NC1(N2CCOCC2)CC1)c1ccc(Cl)cc1,.,2%,.
OC1(c2cccc(C(F)(F)F)c2)CCN(Cc2nnnn2Cc2ccccc2)CC1,.,-13%,.
COc1ccc(C2=C(c3ccc([N+](=O)[O-])cc3)C(=O)OC2)cc1,.,4%,.
NC(CSS(=O)(=O)O)=N[C@@H]1C[C@H]2CC[C@@H]1C2,.,3%[13.5 µM],-8%
Cc1ccc(S(C)(=O)=O)cc1S(=O)(=O)Nc1cccc(Cl)c1,-112*,-1%,1%
SMILES,PNC inhibitor,ALDH1A1 block,HPGD block
Cc1nnc(SCC(=O)NCc2ccco2)n1-c1ccccc1,36,3%,-7%
Cn1c(Sc2ccc(Br)cc2)c(C=O)c2ccccc21,-27,1%,-7%
Cn1c(-c2ccc(F)cc2)cnc1SCC(=O)N1CCCCC1,-19,?,-26%
CC(C)C(OC(=O)c1cc2occc2n1C)C(=O)NCc1ccc2c(c1)OCO2 (centres undefined),-4,?,13µM*
COc1ccc(/C=N/NC(=O)c2cccnc2)cc1CSc1nc2ccccc2s1,33,?,-21%
COC(=O)c1cccc(S(=O)(=O)N2CCC(NC(=O)Nc3cccc(F)c3)CC2)c1,-98*,7%,.
NNC(=O)c1ccc(N2CCCCCC2)c([N+](=O)[O-])c1,.,1.6µM*,.
CCc1ccccc1N/N=C(/C)c1c(O)cc(C)oc1=O,.,7.9µM*,.
C/C(=N\NC(=O)COc1ccc(C#N)cc1)c1ccccc1OC(F)F,-26,3%,-1%
Cc1nc2ccccc2c(=O)n1/N=C/c1ccccn1,6,-8%,-8%
Cc1ccc(C(=O)CC2(O)C(=O)N(Cc3ccccc3Cl)c3ccccc32)o1 (centres undefined),-17,3.5µM*,-21%
Cc1ccc(-n2c(C)nnc2SCC(=O)N2CCc3ccccc3C2)cc1,30,-7%,-8%
Cc1ccc(C)c(N/N=C2\CCCNC2=O)c1,32,0%,-21%
CCOc1ccc(-c2cc(C(=O)N/N=C/c3ccc(O)c(OC)c3)[nH]n2)cc1,.,?,-14%
CCOc1ccc(NC(=O)CC(NCc2ccccn2)C(=O)O)cc1 (centres undefined),.,2%,.
O=C(O)c1cnc(-c2ccccc2)nc1Sc1ccccc1Cl,23,3%,14µM*
O=C(O)CSc1nnc(CSc2nc3ccccc3s2)n1-c1ccccc1,.,5%,.
